Results on 16 molecules are retold here after ChEMBL document CHEMBL1961873, “Compounds: GSK PKIS; Assays: Nanosyn kinase panel” (2012).

The target of assay [1] is T1, Tyrosine-protein kinase receptor TYRO3 (Homo sapiens) (UniProt Q06418).
T1 sequence (whole entry): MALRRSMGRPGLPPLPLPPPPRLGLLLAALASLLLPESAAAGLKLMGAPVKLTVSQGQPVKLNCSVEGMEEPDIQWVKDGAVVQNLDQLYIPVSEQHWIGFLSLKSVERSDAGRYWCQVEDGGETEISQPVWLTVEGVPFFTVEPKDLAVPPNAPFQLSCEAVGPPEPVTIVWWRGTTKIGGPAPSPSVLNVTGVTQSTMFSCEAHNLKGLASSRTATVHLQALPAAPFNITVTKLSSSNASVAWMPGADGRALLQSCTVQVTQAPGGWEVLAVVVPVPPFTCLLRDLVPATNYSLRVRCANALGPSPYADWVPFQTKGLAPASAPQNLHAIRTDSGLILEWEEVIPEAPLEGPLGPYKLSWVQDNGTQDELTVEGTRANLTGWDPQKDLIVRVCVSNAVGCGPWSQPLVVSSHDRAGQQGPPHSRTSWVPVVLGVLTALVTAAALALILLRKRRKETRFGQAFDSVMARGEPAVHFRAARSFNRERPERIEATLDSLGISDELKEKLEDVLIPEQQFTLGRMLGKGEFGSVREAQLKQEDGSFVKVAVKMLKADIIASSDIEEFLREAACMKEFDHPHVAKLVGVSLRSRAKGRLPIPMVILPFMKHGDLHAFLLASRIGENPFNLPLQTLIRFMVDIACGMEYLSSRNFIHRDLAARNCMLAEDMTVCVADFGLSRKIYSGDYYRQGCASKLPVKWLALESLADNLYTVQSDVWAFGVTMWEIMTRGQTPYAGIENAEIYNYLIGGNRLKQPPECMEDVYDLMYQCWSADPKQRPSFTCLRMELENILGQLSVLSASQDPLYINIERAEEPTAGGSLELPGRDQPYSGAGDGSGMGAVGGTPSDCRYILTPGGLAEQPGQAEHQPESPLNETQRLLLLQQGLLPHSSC
As to conditions: at 1 µM.

Assay [2] addresses Tyrosine-protein kinase Yes (Homo sapiens) (UniProt P07947). As to conditions: at 0.1 µM.
The target is the same in assay [3]. As to conditions: at 1 µM.
Assay [4] addresses T2, Tyrosine-protein kinase ZAP-70 (Homo sapiens) (UniProt P43403).
T2 sequence (whole entry): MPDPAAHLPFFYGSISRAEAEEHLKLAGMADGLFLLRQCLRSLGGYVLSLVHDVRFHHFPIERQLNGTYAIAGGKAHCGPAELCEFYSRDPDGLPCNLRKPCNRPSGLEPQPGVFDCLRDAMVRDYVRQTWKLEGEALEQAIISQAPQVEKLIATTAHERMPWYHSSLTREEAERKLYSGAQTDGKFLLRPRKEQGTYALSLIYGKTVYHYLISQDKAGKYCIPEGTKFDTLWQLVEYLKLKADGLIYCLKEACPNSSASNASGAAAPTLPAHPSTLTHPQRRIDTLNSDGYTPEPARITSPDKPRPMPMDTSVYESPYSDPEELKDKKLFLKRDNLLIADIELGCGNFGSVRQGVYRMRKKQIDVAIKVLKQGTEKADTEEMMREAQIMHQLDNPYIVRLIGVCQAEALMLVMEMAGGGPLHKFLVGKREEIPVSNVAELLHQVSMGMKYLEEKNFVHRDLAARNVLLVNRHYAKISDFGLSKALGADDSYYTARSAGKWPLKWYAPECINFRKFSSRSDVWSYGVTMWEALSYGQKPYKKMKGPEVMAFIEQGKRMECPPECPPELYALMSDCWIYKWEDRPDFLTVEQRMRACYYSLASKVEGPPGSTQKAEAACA
The settings on record: at 0.1 µM.

Assay [5] deals with T2, Tyrosine-protein kinase ZAP-70 (Homo sapiens). The settings on record: at 1 µM.
Assay [6] addresses Serine/threonine-protein kinase B-raf (Homo sapiens) (UniProt P15056). The settings on record: at 0.1 µM.
For assay [7] the target is unchanged. The settings on record: at 1 µM.
The test system of assay [8] is Serine/threonine-protein kinase B-raf (Homo sapiens), P15056 [V600E]. As to conditions: at 0.1 µM.
Sequence of Serine/threonine-protein kinase B-raf (Homo sapiens), P15056 [V600E] (P15056 whole entry V600E): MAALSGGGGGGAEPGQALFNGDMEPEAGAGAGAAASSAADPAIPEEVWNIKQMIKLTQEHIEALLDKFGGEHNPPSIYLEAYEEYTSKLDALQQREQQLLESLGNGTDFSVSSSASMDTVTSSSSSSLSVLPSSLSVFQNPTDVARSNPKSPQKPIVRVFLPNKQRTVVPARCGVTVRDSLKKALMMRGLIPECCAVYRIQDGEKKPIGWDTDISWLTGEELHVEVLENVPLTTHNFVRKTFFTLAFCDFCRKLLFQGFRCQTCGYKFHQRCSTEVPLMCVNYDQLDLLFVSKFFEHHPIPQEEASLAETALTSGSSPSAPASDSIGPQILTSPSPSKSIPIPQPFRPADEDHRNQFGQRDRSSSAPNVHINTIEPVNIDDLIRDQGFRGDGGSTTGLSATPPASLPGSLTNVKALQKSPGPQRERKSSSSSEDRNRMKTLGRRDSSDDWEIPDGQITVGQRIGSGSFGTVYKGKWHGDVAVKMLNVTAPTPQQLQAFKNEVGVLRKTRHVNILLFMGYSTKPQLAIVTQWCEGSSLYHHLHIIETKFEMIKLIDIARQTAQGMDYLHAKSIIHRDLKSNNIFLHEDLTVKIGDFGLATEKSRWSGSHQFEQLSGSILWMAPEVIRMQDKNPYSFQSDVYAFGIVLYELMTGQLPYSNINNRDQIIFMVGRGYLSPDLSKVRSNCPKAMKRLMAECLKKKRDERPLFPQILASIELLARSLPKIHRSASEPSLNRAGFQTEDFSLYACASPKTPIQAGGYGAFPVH
For assay [9] the test system is unchanged. The settings on record: at 1 µM.
Assay [10] deals with RAF proto-oncogene serine/threonine-protein kinase (Homo sapiens) (UniProt P04049). As to conditions: at 0.1 µM.
Sequence of RAF proto-oncogene serine/threonine-protein kinase (Homo sapiens) (P04049 whole entry): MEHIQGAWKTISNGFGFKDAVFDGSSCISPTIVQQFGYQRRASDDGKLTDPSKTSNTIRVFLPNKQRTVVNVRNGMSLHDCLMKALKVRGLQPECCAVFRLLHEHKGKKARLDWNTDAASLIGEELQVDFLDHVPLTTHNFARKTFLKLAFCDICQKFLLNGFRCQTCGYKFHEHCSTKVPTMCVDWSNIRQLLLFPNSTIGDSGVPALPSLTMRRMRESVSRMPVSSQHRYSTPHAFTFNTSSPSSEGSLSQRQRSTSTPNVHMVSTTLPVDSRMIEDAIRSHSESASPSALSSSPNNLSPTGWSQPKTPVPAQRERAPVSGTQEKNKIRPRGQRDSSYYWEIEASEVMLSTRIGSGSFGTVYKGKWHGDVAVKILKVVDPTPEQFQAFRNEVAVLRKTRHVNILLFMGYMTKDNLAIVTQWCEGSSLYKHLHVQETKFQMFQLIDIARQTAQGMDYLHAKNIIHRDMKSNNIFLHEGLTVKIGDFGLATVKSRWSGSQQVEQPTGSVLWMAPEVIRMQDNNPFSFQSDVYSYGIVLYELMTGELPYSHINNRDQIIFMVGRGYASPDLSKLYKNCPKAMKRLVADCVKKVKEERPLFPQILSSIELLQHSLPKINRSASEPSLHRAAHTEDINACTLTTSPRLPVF

Sequence of Tyrosine-protein kinase Yes (Homo sapiens) (P07947 2-543 limits assumed): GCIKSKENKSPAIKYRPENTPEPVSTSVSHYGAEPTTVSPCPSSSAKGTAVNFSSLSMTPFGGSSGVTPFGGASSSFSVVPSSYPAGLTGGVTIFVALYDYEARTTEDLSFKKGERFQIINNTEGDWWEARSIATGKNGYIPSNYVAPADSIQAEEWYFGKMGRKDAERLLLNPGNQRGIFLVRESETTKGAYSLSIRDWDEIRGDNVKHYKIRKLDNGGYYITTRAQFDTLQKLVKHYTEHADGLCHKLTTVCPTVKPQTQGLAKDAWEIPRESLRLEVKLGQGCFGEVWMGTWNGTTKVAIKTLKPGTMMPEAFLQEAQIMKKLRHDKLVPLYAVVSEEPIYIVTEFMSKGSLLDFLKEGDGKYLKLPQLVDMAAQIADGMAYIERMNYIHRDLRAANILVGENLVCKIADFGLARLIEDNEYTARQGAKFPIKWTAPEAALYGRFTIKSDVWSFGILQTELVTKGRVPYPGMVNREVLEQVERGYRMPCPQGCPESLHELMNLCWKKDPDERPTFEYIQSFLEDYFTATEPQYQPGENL
Sequence of Serine/threonine-protein kinase B-raf (Homo sapiens) (P15056 whole entry): as the sequence (P15056 whole entry V600E) above, with E600V counted along it

As for `Cc1ccc(C(=O)NC2CC2)cc1-c1ccc2[nH]ncc2c1`, the inhibition is -0.85% in assay [1]; -1.92% in assay [2]; -0.56% in assay [3]; -3.94% in [4]; -1.58% in assay [5]; -6.03% in assay [6]. For the same molecule, the inhibition in assay [7] is -6.48%; in assay [8], -3.87%; in assay [9], -3.07%; in assay [10], -2.17%.
`Oc1cccc(-c2nc(-c3ccccc3)[nH]c2-c2ccncc2)c1`: the inhibition in assay [1] is 9.74%; in assay [2], 4.12%; in assay [3] it was 21.9%; in assay [4], 3.06%; in assay [5], 3.35%; in [6] it was 14.5%. Further, the inhibition in assay [7] was 30%; in [8], 12.8%; in [9], 28.9%; in [10], 1.16%.
Take `Cc1cc(O)cc(C)c1/C=C/c1cncc(C(=O)N(C)C)c1`: the inhibition in assay [1] was determined as 2.81%; in [2], 0.44%; in assay [3], 1.22%; in assay [4] it was 1.81%; in assay [5] it was 2.36%; in [6], 3.04%. Further, the inhibition came out at 3.56% in assay [7], 4.11% in assay [8], 3.14% in [9] and 6.23% in [10].
In the case of `CN(C)C(=O)O[C@H]1CN[C@H](C#Cc2cc3ncnc(Nc4ccc(OCc5cccc(F)c5)c(Cl)c4)c3s2)C1`, the inhibition in assay [1] was found to be 2.13%; in assay [2], 1.37%; in assay [3], 3.86%; in assay [4], 0.97%; in assay [5], 3.33%; in [6] it was 3.09%. For the same molecule, the inhibition in assay [7] was determined as 6.19%; in assay [8], 3.55%; in assay [9], 5.77%; in assay [10], 3.11%.
Take `CN(C)CCCn1c(-c2nonc2N)nc2cnccc21`: the inhibition in [1] came to 1.97%; in assay [2], 0.2%; in assay [3] it was 0.44%; in [4], 1.32%; in [5] it was 0.96%; in [6] it was 5.59%. Besides, the inhibition in assay [7] came to 6.07%; in assay [8] it was 5.51%; in assay [9], 5.34%; in assay [10], 7.16%.
On to `CN(C)c1cc2c(Nc3ccc4c(cnn4Cc4ccccc4)c3)ncnc2cn1`, for which the inhibition was 7.51% in assay [1]; 13.5% in assay [2]; 49.8% in assay [3]; 2.63% in assay [4]; 5.85% in assay [5]; 3.72% in assay [6]. Moreover, the inhibition came to 3.71% in [7], 4.74% in assay [8], 4.34% in [9] and 1.64% in assay [10].
For the molecule `CCCN1CCCC(c2ccc(Nc3nc(Nc4cc(F)ccc4C(N)=O)c4cc[nH]c4n3)c(OC)c2)C1` (stereo not given), the inhibition amounted to 7.19% in assay [1]; 5.09% in assay [2]; 9.04% in assay [3]; 7.83% in assay [4]; 28.7% in [5]; 11.6% in [6]. The inhibition in [7] was determined as 40.1%; in [8] it was 11.2%; in assay [9], 35.5%; in assay [10] it was 1.24%.
As to `CC(C)c1ccc2c(c1)NC(=O)/C2=N/Nc1ccc(S(N)(=O)=O)cc1`, the inhibition in [1] was 2.75%; in assay [2], 2.45%; in assay [3], 9.19%; in assay [4], -0.31%; in [5] it was 1.5%; in assay [6] it was -0.82%. Besides, the inhibition in assay [7] is -1.25%; in assay [8], 0.24%; in assay [9] it was -0.56%; in assay [10] it was -2.32%.
Turning to `CCn1c(-c2nonc2N)nc2c(C#CC(C)(C)O)nc(OCCNC)cc21`, the inhibition in [1] came out at 3.31%; in [2], 3.64%; in [3] it was 3.28%; in assay [4], 1.77%; in assay [5], 1.49%; in assay [6], 6.22%. Besides, the inhibition in assay [7] amounted to 7.65%; in [8], 3.6%; in assay [9] it was 3.03%; in assay [10] it was 0.76%.
For `Cc1nc(-c2ccccc2)n2nc(NCCCN3CCOCC3)ncc12`, the inhibition worked out at 2.63% in assay [1]; 0.53% in [2]; 6.58% in assay [3]; 0.35% in [4]; 0.63% in assay [5]; 3.54% in assay [6]. The inhibition in assay [7] worked out at 7.13%; in assay [8] it was 4.13%; in assay [9], 4.57%; in assay [10], 8.88%.
Regarding `Cc1ccc(NC(=O)CC2CC2)cc1-c1ccc(C(=O)NCC2CC2)cc1`, the inhibition in assay [1] is 4.65%; in assay [2] it was 1.53%; in [3] it was 2.46%; in assay [4] it was -0.2%; in [5], 2.11%; in [6], 4.43%. The inhibition in assay [7] stood at 6.22%; in assay [8], 4.33%; in assay [9] it was 4.96%; in assay [10], 3.39%.
As for `CCn1c(-c2nonc2N)nc2ccc(F)cc21`, the inhibition in [1] came out at 5.61%; in [2], 4.26%; in assay [3], 8.39%; in assay [4] it was 3.33%; in assay [5], 2.76%; in [6], 8.45%. Further, the inhibition in [7] is 7.77%; in [8], 9.84%; in assay [9], 7.05%; in assay [10], -0.53%.
With `Cc1cc(-c2ccccn2)cc(C)c1/C=C/c1cncc(-c2nn[nH]n2)c1`, the inhibition in assay [1] was 0.93%; in [2], 1.13%; in assay [3] it was 11.4%; in assay [4], 3.62%; in assay [5] it was -2.29%; in assay [6] it was 5.62%. In addition, the inhibition amounted to 12.4% in [7], 4.7% in [8], 5.23% in assay [9] and 1.48% in assay [10].
As for `CCS(=O)(=O)c1ccc(OC)c(Nc2ncc(-c3cccc(OC)c3)o2)c1`, the inhibition in assay [1] is 40.6%; in [2], 34.5%; in assay [3] it was 80.2%; in [4] it was -1.53%; in assay [5], -2.95%; in assay [6], 1.82%. The inhibition in assay [7] was found to be 5.54%; in assay [8] it was 1.52%; in assay [9] it was 4.88%; in [10], 5.24%.
For `FC(F)(F)c1ccc(-c2nn3ncccc3c2-c2ccnc(Nc3ccc4c(c3)OCCO4)n2)cc1`, the inhibition in [1] was 5.58%; in [2], 30%; in assay [3], 83.3%; in assay [4], 5.79%; in [5], 5.21%; in assay [6], -1.63%. For the same molecule, the inhibition in assay [7] is -1.17%; in assay [8] it was -1.85%; in assay [9], -1.18%; in assay [10], -0.32%.
On to `Cc1ccc2c(c1)/C(=N/Nc1ccc(S(N)(=O)=O)cc1)C(=O)N2`, for which the inhibition in assay [1] is 0.35%; in [2], -0.04%; in assay [3], 5.49%; in assay [4], 1.31%; in assay [5] it was 1.47%; in assay [6], 0.51%. For the same molecule, the inhibition was found to be 3.31% in assay [7], 0.4% in assay [8], 3.37% in [9] and 0.26% in [10].

In general, inhibition refers to the drop in the measured response relative to a control, in per cent.
